# Source: PMC5700166
# Molecular target: T1, GST-Aq-NF-kB (Amphimedon queenslandica, UniProt A9Y5G7 2-389)
# T1 sequence: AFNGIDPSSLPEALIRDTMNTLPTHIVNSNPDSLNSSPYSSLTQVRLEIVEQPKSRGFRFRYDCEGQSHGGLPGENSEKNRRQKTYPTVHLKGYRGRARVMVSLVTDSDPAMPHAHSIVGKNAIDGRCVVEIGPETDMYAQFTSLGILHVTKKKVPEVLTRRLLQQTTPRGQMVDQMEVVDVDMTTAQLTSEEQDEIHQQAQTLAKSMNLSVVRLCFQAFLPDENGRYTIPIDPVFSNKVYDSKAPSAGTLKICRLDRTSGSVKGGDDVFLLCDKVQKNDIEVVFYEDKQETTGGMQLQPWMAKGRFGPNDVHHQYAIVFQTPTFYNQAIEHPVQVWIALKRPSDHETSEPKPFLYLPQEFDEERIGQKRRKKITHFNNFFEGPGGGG
# Assay: protein-binding microarray (PBM); PBM: ~300 nM protein, 6 mM HEPES pH 7.8, 80 mM KCl, 0.5 mM EDTA, 0.5 mM EGTA, 6% glycerol, 35 ng/ul poly-dIdC, 1% milk, 1 h, room temperature; Ap Aiptasia and Nv Nematostella (sea anemones) / Co Capsaspora / Aq Amphimedon (sponge) / Dm Drosophila / Hu human; RHD is the Rel homology domain; high values mean tight binding
# Conditions: dsDNA, one strand shown
row,Sequence,binding signal [z-score]
1,CCGATTAACATCAAAATTCCACCTGATGTTAATCGGGTCTTGATTCGCTTGACGCTGCTG,2.25
2,CCGATTAACATCACCCCCCCCCGTGATGTTAATCGGGTCTTGATTCGCTTGACGCTGCTG,5.46
3,CCGATTAACATCAGCCCCCCCCATGATGTTAATCGGGTCTTGATTCGCTTGACGCTGCTG,4.51
4,CCGATTAACATCAGGGAACTCCATGATGTTAATCGGGTCTTGATTCGCTTGACGCTGCTG,3.71
5,CCGATTAACATCAGGGTTTTCCATGATGTTAATCGGGTCTTGATTCGCTTGACGCTGCTG,4.33
6,CCGATTAACATCAGGGGCGGGAATGATGTTAATCGGGTCTTGATTCGCTTGACGCTGCTG,4.18
7,CCGATTAACATCAGGGGTTCCACTGATGTTAATCGGGTCTTGATTCGCTTGACGCTGCTG,3.97
8,CCGATTAACATCAGGGAAGCCCATGATGTTAATCGGGTCTTGATTCGCTTGACGCTGCTG,3.64
9,CCGATTAACATCAGGGACCTCCCTGATGTTAATCGGGTCTTGATTCGCTTGACGCTGCTG,7.04
10,CCGATTAACATCACATGTTCCCCTGATGTTAATCGGGTCTTGATTCGCTTGACGCTGCTG,4.62
11,CCGATTAACATCAAGCAACCCCCTGATGTTAATCGGGTCTTGATTCGCTTGACGCTGCTG,4.14
12,CCGATTAACATCAAAAATTTACCTGATGTTAATCGGGTCTTGATTCGCTTGACGCTGCTG,2.7
13,CCGATTAACATCAACAAAGTCCCTGATGTTAATCGGGTCTTGATTCGCTTGACGCTGCTG,4.25
14,CCGATTAACATCAGGGGAAGGACTGATGTTAATCGGGTCTTGATTCGCTTGACGCTGCTG,5.22
15,CCGATTAACATCACGGGAATCCCTGATGTTAATCGGGTCTTGATTCGCTTGACGCTGCTG,7.15
16,CCGATTAACATCAGGAAAAACCCTGATGTTAATCGGGTCTTGATTCGCTTGACGCTGCTG,7.68
17,CCGATTAACATCAGAACATTCCCTGATGTTAATCGGGTCTTGATTCGCTTGACGCTGCTG,5
18,CCGATTAACATCAGGAAAACACCTGATGTTAATCGGGTCTTGATTCGCTTGACGCTGCTG,5.13
19,CCGATTAACATCAGGGCAAACCCTGATGTTAATCGGGTCTTGATTCGCTTGACGCTGCTG,4.6
20,CCGATTAACATCAGGGGGATAGATGATGTTAATCGGGTCTTGATTCGCTTGACGCTGCTG,3.47

row,Sequence,binding signal [z-score]
1,CCGATTAACATCACGGAAGTCCCTGATGTTAATCGGGTCTTGATTCGCTTGACGCTGCTG,5.41
2,CCGATTAACATCAGGGAACGCCCTGATGTTAATCGGGTCTTGATTCGCTTGACGCTGCTG,5.25
3,CCGATTAACATCAGGTACTTCCATGATGTTAATCGGGTCTTGATTCGCTTGACGCTGCTG,2.23
4,CCGATTAACATCAGGTAATCACCTGATGTTAATCGGGTCTTGATTCGCTTGACGCTGCTG,4.04
5,CCGATTAACATCAGGTAATTCCATGATGTTAATCGGGTCTTGATTCGCTTGACGCTGCTG,3.06
6,CCGATTAACATCAGGGATTCTCATGATGTTAATCGGGTCTTGATTCGCTTGACGCTGCTG,2.67
7,CCGATTAACATCAGGGAATTATATGATGTTAATCGGGTCTTGATTCGCTTGACGCTGCTG,6.69
8,CCGATTAACATCACGAAAATCCCTGATGTTAATCGGGTCTTGATTCGCTTGACGCTGCTG,4.64
9,CCGATTAACATCAAAAAAAGTCCTGATGTTAATCGGGTCTTGATTCGCTTGACGCTGCTG,4.05
10,CCGATTAACATCAACCACCCCCTTGATGTTAATCGGGTCTTGATTCGCTTGACGCTGCTG,3.83
11,CCGATTAACATCAGGAATCCCTATGATGTTAATCGGGTCTTGATTCGCTTGACGCTGCTG,2.57
12,CCGATTAACATCAATACACCCCCTGATGTTAATCGGGTCTTGATTCGCTTGACGCTGCTG,3.5
13,CCGATTAACATCAGGGACTTACCTGATGTTAATCGGGTCTTGATTCGCTTGACGCTGCTG,8.29
14,CCGATTAACATCAGGGCCCCCCCTGATGTTAATCGGGTCTTGATTCGCTTGACGCTGCTG,7.6
15,CCGATTAACATCAGAGTCCCCCCTGATGTTAATCGGGTCTTGATTCGCTTGACGCTGCTG,4.89
16,CCGATTAACATCAGGAAATGCCCTGATGTTAATCGGGTCTTGATTCGCTTGACGCTGCTG,5.41
17,CCGATTAACATCAGGAATAACCCTGATGTTAATCGGGTCTTGATTCGCTTGACGCTGCTG,5.81
18,CCGATTAACATCAGGGACTCACCTGATGTTAATCGGGTCTTGATTCGCTTGACGCTGCTG,4.68
19,CCGATTAACATCACGGACTTCCCTGATGTTAATCGGGTCTTGATTCGCTTGACGCTGCTG,5.45
